Screens: PubChem BioAssay, National Center for Advancing Translational Sciences (NCATS)
HT1080NT lethal: kills 2HG-producing HT-1080-NT fibrosarcoma cells. HT-1080-NT fibrosarcoma viability, CellTiter-Glo ATP luminescence, 48 h. Potency, µM (series often up to 46.1 µM), for the others: top-dose activity, negative = less viability, hits mostly cytotoxic. 360,000 compounds, 1.6% hits;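 note: NT is the 2HG producing partner of a matched IDH1 knockdown line; 0% = DMSO-treated cells and -100% = media-only wells without cells; nearly all actives have a fitted effect of over 55% in size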
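750 cells/well, RPMI + 5% FBS; 2 h settle, compound pin-transfer, 48 h at 37 degrees C. CellTiter-Glo 10 min RT, luminescence. Normalized to DMSO and media-only wells.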
DT40 TDP1 no CPT: qHTS for Inhibitors of human tyrosyl-DNA phosphodiesterase 1 (TDP1): qHTS in cells in absence of CPT | DT40 Tdp1-/- hTDP1 cells, no CPT, ATP luminescence, 48 h | Potency, µM (series often up to 46.2 µM), without a hit: at the highest dose activity change, negative = growth inhibition, most hits filed as inhibitors | 420,000 compounds, 15% hits | AID 686978, 2013; note: nearly all actives have a fitted effect of over 55% in size
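Chicken DT40 Tdp1-/- cells stably complemented with human TDP1 were seeded at 400 cells/well with DMSO in place of 20 nM camptothecin. After compound pinning, cells grew at least 48 hr at 37 °C; viability read by CellTiter-Glo luminescence.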
KB-V1 cytotox: kills drug-selected multidrug resistant KB-V1 cells; KB-V1 MDR cells viability, CellTiter-Glo, 72 h; Potency, µM (doses to about 46.1 µM), actives largely listed as cytotoxic; 400,000 compounds, 3.4% hits; note: nearly all actives have a fitted effect of over 60% in size
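Potencies derive from concentration-effect curves fitted to normalized luminescence (CellTiter-Glo) of KB-V1 cells treated for 72 h at 37 degrees C in phenol-red-free DMEM containing 10% FBS.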
KB-3-1 cytotox: KB-3-1 parental cell cytotoxicity; KB-3-1 viability, CellTiter-Glo ATP luminescence, 72 h; Potency, µM (doses to about 46.1 µM), actives largely listed as cytotoxic; 400,000 compounds, 1.4% hits; AID 1347075; note: nearly all actives have a fitted effect of over 60% in size
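Multi-concentration cytotoxicity screen in KB-3-1 cells grown in DMEM lacking phenol red with 10% FBS. After 72 h at 37 °C with compound, ATP-dependent luminescence was recorded.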
HT1080 IDH1KD tx: toxicity to HT-1080 IDH1 knockdown cells (counter line) | AID 686971 | Potency, µM (series often up to 46.1 µM), for the others: at the top dose activity, negative = toxicity, actives largely listed as cytotoxic | 360,000 compounds, 2% hits | HT-1080 IDH1 knockdown viability, ATP luminescence, 48 h;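 note: 0% = DMSO wells and -100% = cell-free medium wells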
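In this qHTS, HT-1080 cells depleted of IDH1 are exposed for 48 h at 37 °C to compound titrations. Toxicity is scored from CellTiter-Glo luminescence, with DMSO as full viability and medium alone as none.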
TDP1 cell CPT: growth inhibition of DT40 Tdp1-/-;hTDP1 cells with camptothecin (screen for TDP1 inhibitors); Potency, µM (highest dose often 46.2 µM), for inactives: at the top dose activity change, negative = growth inhibition, usual class: inhibitors; 420,000 compounds, 12% hits; AID 686979; chicken DT40 Tdp1-/-;hTDP1 cells + 20 nM CPT, ATP luminescence, 48 h; note: nearly all actives have a fitted effect of over 55% in size
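Chicken DT40 Tdp1-/- cells complemented with human TDP1, 400 cells/well, exposed to compounds plus 20 nM camptothecin for at least 48 h at 37 C; viability read as ATP content by CellTiter-Glo luminescence.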
The depositor's hits bear a star; [ ] = another dose, or the depositor's remark. Rows were chosen to be rich in hits. Some 19% of all compounds tested hit in one or more screens of this group. Calls come from the whole dose curve; as a rule, active = well fitted curve in the direction sought with a large enough effect; inconclusive = small, poorly fitted or top-dose-only effect, or another doubt; inactive = no such curve, though single readings can be large; an effect the other way counts as inactive or inconclusive. Unless noted, % is set by controls: 0 for no effect and ±100 for the full control effect; potency is the fitted concentration of half-maximal effect.

O=S(=O)(NCc1ccc(F)cc1)c1ccc2[nH]c3c(c2c1)CCCCC3 was read as DT40 TDP1 no CPT inconclusive, KB-V1 cytotox inactive, KB-3-1 cytotox inactive and TDP1 cell CPT inconclusive.
`CCc1cc(=O)oc2cc(C)cc(O)c12` gave HT1080NT lethal 0%, DT40 TDP1 no CPT inconclusive, KB-V1 cytotox inactive, KB-3-1 cytotox inactive, HT1080 IDH1KD tx 3% and TDP1 cell CPT inconclusive.
`CC1(C)OC2CC3C4CCC5=CC(=O)C=C[C@@]5(C)[C@]4(F)C(O)C[C@@]3(C)[C@]2(C(=O)CO)O1` (stereo not given in full) gave DT40 TDP1 no CPT 1% and TDP1 cell CPT 1%.
CCn1c2ccccc2c2cc(NC(=O)c3ccccc3[N+](=O)[O-])ccc21 was read as HT1080NT lethal -18%, DT40 TDP1 no CPT 23µM*, KB-V1 cytotox inactive, KB-3-1 cytotox inconclusive, HT1080 IDH1KD tx -23% and TDP1 cell CPT 21µM*.
For CC1Cc2ccccc2N1C(=S)NC(=O)c1ccc(Cl)cc1Cl (stereo not given) the results were HT1080NT lethal -3%, DT40 TDP1 no CPT 10µM*, KB-V1 cytotox 16µM*, KB-3-1 cytotox inactive, HT1080 IDH1KD tx -3% and TDP1 cell CPT inconclusive.
Screening Cc1c(C(=O)NCC2COc3ccccc3O2)oc2ccc(S(=O)(=O)N3CC(C)CC(C)C3)cc12 (stereo not given) returned HT1080NT lethal 0%, DT40 TDP1 no CPT 13µM*, KB-V1 cytotox inconclusive, KB-3-1 cytotox inactive, HT1080 IDH1KD tx -1% and TDP1 cell CPT 18µM*.
`COc1ccccc1CNc1nccn(-c2ccccc2)c1=O` gave DT40 TDP1 no CPT inconclusive, KB-V1 cytotox inactive, KB-3-1 cytotox inactive and TDP1 cell CPT inconclusive.
Screening O=C(CCn1c(=O)oc2ccccc21)N1CCN(c2ccccc2F)CC1 returned HT1080NT lethal 9%, DT40 TDP1 no CPT 4%, KB-V1 cytotox 23µM*, KB-3-1 cytotox inactive, HT1080 IDH1KD tx 6% and TDP1 cell CPT -8%.
`COc1cccc(C(=O)NC2CCN(C(=O)N3c4ccccc4Sc4ccccc43)CC2)c1` gave HT1080NT lethal inconclusive, DT40 TDP1 no CPT inconclusive, KB-V1 cytotox inconclusive, KB-3-1 cytotox inactive, HT1080 IDH1KD tx inconclusive and TDP1 cell CPT inconclusive.
For COc1ccc(C(=O)O)cc1S(=O)(=O)NCc1ccncc1 the results were HT1080NT lethal 4%, DT40 TDP1 no CPT 17%, KB-V1 cytotox inconclusive, KB-3-1 cytotox inactive, HT1080 IDH1KD tx 19% and TDP1 cell CPT 16%.
Screening CCOC(=O)N1CCC(NC(=O)c2ccc3c(c2)N(Cc2ccc(C)cc2)CCS3)CC1 returned HT1080NT lethal -4%, DT40 TDP1 no CPT 21µM*, KB-V1 cytotox inactive, KB-3-1 cytotox inactive, HT1080 IDH1KD tx -2% and TDP1 cell CPT 21µM*.
Screening O=C(COC(=O)/C=C/c1cccc(C(F)(F)F)c1)NCc1cccs1 returned HT1080NT lethal -4%, DT40 TDP1 no CPT -4%, HT1080 IDH1KD tx 4% and TDP1 cell CPT -21%.
Screening CC1Cc2cc(S(=O)(=O)N3CCC(C(=O)N4CCN(c5ccccc5F)CC4)CC3)ccc2N1C(=O)C1CC1 (stereo not given) returned HT1080NT lethal -3%, DT40 TDP1 no CPT inconclusive, KB-V1 cytotox inactive, KB-3-1 cytotox inactive, HT1080 IDH1KD tx -5% and TDP1 cell CPT inconclusive.
Screening CCOC(=O)c1cc(-c2ccccc2)sc1NC(=O)C(C)OC(=O)c1ccncc1 (stereo not given) returned HT1080NT lethal 20%, DT40 TDP1 no CPT 18µM*, KB-V1 cytotox inconclusive, KB-3-1 cytotox inactive, HT1080 IDH1KD tx 19% and TDP1 cell CPT 23µM*.
`Cc1ccc(S(=O)(=O)N2C[C@@H](C)[C@]3(C2)[C@H](O)[C@H](OC(=O)NC2CC2)C[C@H]2C(=O)N(c4ccccc4)C(=O)[C@H]23)cc1` gave HT1080NT lethal 2%, DT40 TDP1 no CPT inconclusive, KB-V1 cytotox inactive, KB-3-1 cytotox inactive, HT1080 IDH1KD tx 4% and TDP1 cell CPT inconclusive.
Screening Cc1ccc2c(c1)N(CCCC(=O)NCC1COc3ccccc3O1)C(=O)CO2 (stereo not given) returned HT1080NT lethal 2%, DT40 TDP1 no CPT -25%, KB-V1 cytotox inactive, KB-3-1 cytotox inactive, HT1080 IDH1KD tx 6% and TDP1 cell CPT -25%.
Screening Cc1cc(C(=O)CSc2nncs2)c(C)n1-c1ccc2c(c1)OCO2 returned HT1080NT lethal inconclusive, DT40 TDP1 no CPT 18µM*, KB-V1 cytotox 16µM*, KB-3-1 cytotox inactive, HT1080 IDH1KD tx -7% and TDP1 cell CPT 21µM*.
`COc1ccc(NC(=O)C2CC(c3cc(OC)c(OC)c(OC)c3)=NO2)cc1OC` (stereo not given) gave HT1080NT lethal 4%, DT40 TDP1 no CPT inconclusive, KB-V1 cytotox 13µM*, KB-3-1 cytotox inactive, HT1080 IDH1KD tx -14% and TDP1 cell CPT inconclusive.
`O=C(NC(=S)Nc1cccc(NC(=S)NC(=O)c2ccccc2)c1)c1ccccc1` gave HT1080NT lethal -11%, DT40 TDP1 no CPT 10µM*, KB-V1 cytotox inactive, KB-3-1 cytotox inactive, HT1080 IDH1KD tx -18% and TDP1 cell CPT 9.2µM*.
`COc1ccccc1NC(=O)c1ccc(SCC(=O)NCc2ccccc2Cl)c([N+](=O)[O-])c1` gave HT1080NT lethal -12%, DT40 TDP1 no CPT inconclusive, KB-V1 cytotox inactive, KB-3-1 cytotox inactive, HT1080 IDH1KD tx -11% and TDP1 cell CPT inconclusive.
Screening O=c1c2c(nc3n1CCCCC3)-c1ccccc1CC21CCCCC1 returned HT1080NT lethal -20%, DT40 TDP1 no CPT inconclusive, KB-V1 cytotox inactive, KB-3-1 cytotox inactive, HT1080 IDH1KD tx 6%[9.24 µM] and TDP1 cell CPT inconclusive.
O=C1COc2ccc(C(=O)CCl)cc2N1 was read as HT1080NT lethal -21%, DT40 TDP1 no CPT 1.6µM*, KB-V1 cytotox inactive, KB-3-1 cytotox inconclusive, HT1080 IDH1KD tx -9% and TDP1 cell CPT 5.8µM*.
For CSc1nnc(CSCc2ccc(Cl)cc2Cl)n1-c1ccccc1 the results were HT1080NT lethal 0%, DT40 TDP1 no CPT 20µM*, KB-V1 cytotox inconclusive, KB-3-1 cytotox inactive, HT1080 IDH1KD tx inconclusive and TDP1 cell CPT inconclusive.
For Cc1ccc(CSc2oc(-c3cccs3)nc2S(=O)(=O)c2ccccc2)cc1 the results were DT40 TDP1 no CPT inconclusive, KB-V1 cytotox inconclusive, KB-3-1 cytotox inactive and TDP1 cell CPT inconclusive.
